In PubChem BioAssay (Tox21):
Inconclusive results are not listed. Active and inactive are the calls of the source. Unless noted, the call rests on the fitted dose curve; in most records, active means well fitted curve in the direction sought with a large enough effect in the repeat runs; inconclusive means weak or mixed curves; inactive means no such curve, though single readings can be large; an effect the other way counts as inactive or inconclusive.

Tests used:
[1] = qHTS assay to identify small molecule agonists of the RXR signaling pathway - cell viability counter screen (AID 1159529); further: nearly all actives have a fitted effect of over 50% in size; further: potency means the concentration at half of the fitted maximal effect
Summary of the method: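 RXR-alpha-UAS-bla HEK 293T cells in medium with 2% charcoal-stripped FBS were preincubated 5 hr, then exposed to compounds for 16 hr at 37 C. Viability was read as CellTiter-Glo luminescence after 30 min at room temperature.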

[2] = qHTS assay to identify small molecule antagonists of the estrogen related receptor (ERR) signaling pathway from Tox21 library - cell viability counter screen (AID 1224834); further: nearly all actives have a fitted effect of over 30% in size; further: potency means the concentration at half of the fitted maximal effect
Summary of the method: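 Multiplexed viability counter screen in ERR cells: 17.5 h compound exposure at 37 C, CellTiter-Fluor added, 30 min at 37 C/5% CO2, fluorescence read.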

[3] = qHTS assay to identify small molecule agonists of the constitutive androstane receptor (CAR) signaling pathway - cell viability counter screen (AID 1224836); further: nearly all actives have a fitted effect of over 45% in size; further: potency means the concentration at half of the fitted maximal effect
Summary of the method: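 HepG2 cells stably carrying hCAR and a CYP2B6-2.2kb reporter were plated 4 h, then given compounds at 15 concentrations plus PK11195 (final 0.75 uM). After 23 h at 37 C, viability was read by CellTiter-Fluor fluorescence.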

[4] = qHTS assay to identify small molecule antagonists of the constitutive androstane receptor (CAR) signaling pathway - cell viability counter screen (AID 1224837); further: nearly all actives have a fitted effect of over 45% in size; further: potency means the concentration at half of the fitted maximal effect
Summary of the method: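 Read-out: CellTiter-Fluor fluorescence after 23 hr at 37 C/5% CO2. Cells: HepG2 double-stable for hCAR and CYP2B6-2.2kb. Compounds tested at 15 concentrations in the presence of CITCO, final concentration 50 nM.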

[5] = qHTS assay to identify small molecule antagonists of the estrogen related receptor signaling pathway with the pleiotropic PPARgamma coactivator (PGC) from Tox21 10K library - cell viability counter screen (AID 1224840; active means well fitted cell-killing curve with a large enough effect in the repeat runs, not every such curve was filed as active; further: nearly all actives have a fitted effect of over 40% in size; further: potency means the concentration at half of the fitted maximal effect)
Summary of the method: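 Fluorescence read-out of CellTiter-Fluor viability reagent, added after cells had been exposed to compound in DMSO for 17.5 h at 37 C; 30 min development at 37 C/5% CO2. Cells: PGC/ERR line, 2,000/well.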

[6] = qHTS assay to identify small molecule antagonists of the retinoic acid receptor (RAR) signaling pathway (AID 1159552; further: nearly all actives have a fitted effect of over 50% in size; further: potency means the concentration at half of the fitted maximal effect)
Summary of the method: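 RARE-luc C3RL4 cells; cpds + 1 uM (final) retinol, 6 hr, 37 C/5% CO2; luciferase reagent, 30 min RT, luminescence readout. Inhibitors of retinol-driven signal scored.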

[7] = biological target: Luciferin 4-monooxygenase (Photinus pyralis) (UniProt P08659); experiment: qHTS assay to identify small molecule inhibitors of firefly luciferase (AID 1224835); further: nearly all actives have a fitted effect of over 25% in size; further: potency means the concentration at half of the fitted maximal effect
Luciferin 4-monooxygenase (Photinus pyralis), sequence (P08659 whole entry, looked up): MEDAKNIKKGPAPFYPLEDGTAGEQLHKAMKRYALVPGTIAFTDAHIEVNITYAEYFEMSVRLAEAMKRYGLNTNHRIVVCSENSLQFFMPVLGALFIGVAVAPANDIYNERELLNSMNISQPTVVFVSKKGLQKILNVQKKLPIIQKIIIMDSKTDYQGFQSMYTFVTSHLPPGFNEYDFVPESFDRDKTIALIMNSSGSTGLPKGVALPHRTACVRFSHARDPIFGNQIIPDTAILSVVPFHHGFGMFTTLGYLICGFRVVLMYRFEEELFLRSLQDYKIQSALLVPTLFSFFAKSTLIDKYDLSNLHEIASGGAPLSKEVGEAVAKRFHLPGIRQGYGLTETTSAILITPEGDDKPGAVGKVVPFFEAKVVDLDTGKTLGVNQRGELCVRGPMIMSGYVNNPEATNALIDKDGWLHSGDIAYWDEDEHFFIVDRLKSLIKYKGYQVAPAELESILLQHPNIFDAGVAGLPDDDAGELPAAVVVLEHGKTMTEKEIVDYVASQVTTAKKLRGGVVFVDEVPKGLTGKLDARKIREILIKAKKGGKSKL
Summary of the method: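 Quantitative HTS format; KM concentrations of both substrates. Purified P. pyralis FLuc activity quantified from luminescence images.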

[8] = biological target: Nuclear receptor subfamily 1 group I member 3 (Homo sapiens) (UniProt Q14994); experiment: qHTS assay to identify small molecule antagonists of the constitutive androstane receptor (CAR) signaling pathway (AID 1224838); further: nearly all actives have a fitted effect of over 40% in size; further: potency means the concentration at half of the fitted maximal effect
Nuclear receptor subfamily 1 group I member 3 (Homo sapiens), sequence (Q14994 whole entry, looked up): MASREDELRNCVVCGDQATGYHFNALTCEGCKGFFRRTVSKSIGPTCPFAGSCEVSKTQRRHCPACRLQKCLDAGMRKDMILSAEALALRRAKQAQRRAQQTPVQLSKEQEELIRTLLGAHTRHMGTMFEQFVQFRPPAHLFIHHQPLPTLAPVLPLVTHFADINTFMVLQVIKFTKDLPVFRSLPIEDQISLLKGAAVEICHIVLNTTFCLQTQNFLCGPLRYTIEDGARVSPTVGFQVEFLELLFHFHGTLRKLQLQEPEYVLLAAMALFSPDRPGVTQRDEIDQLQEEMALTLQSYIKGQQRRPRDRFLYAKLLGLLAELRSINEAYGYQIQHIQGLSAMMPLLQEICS
Summary of the method: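 Read-out: ONE-Glo luciferase luminescence after 30 min at room temperature. HepG2-CYP2B6-hCAR double-stable cells, compounds in 15-point titration plus 50 nM CITCO final, 24 h at 37 C/5% CO2.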

[9] = qHTS assay to identify small molecule antagonists of the estrogen related receptor signaling pathway with the pleiotropic PPARgamma coactivator (PGC) from Tox21 10K library (AID 1224841; call rule not given here; further: actives are mostly falling curves and most rising ones were filed inactive; nearly all actives have a fitted effect of over 50% in size; further: potency means the concentration at half of the fitted maximal effect)
Summary of the method: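 Luminescence read-out (One-Glo luciferase reagent, 30 min at room temperature) from PGC/ERR cells exposed to DMSO-dissolved test compounds for 18 h at 37 C; cells, 2,000 per well, had been preincubated 6 h before compound transfer.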

[10] = qHTS assay to identify small molecule antagonists of the retinoid acid receptor (RAR) signaling pathway - cell viability counter screen (AID 1159551); further: nearly all actives have a fitted effect of over 35% in size
Summary of the method: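 C3RL4 RARE-luciferase line; cpds + retinol 1 uM final, 6 h, 37 C/5% CO2; CellTiter-Glo ATP luminescence, 30 min RT.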

[11] = biological target: Nuclear receptor subfamily 1 group I member 3 (Homo sapiens) (UniProt Q14994); experiment: qHTS assay to identify small molecule agonists of the constitutive androstane receptor (CAR) signaling pathway (AID 1224839); further: nearly all actives have a fitted effect of over 15% in size; further: potency means the concentration at half of the fitted maximal effect
Summary of the method: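 HepG2 cells stably expressing hCAR and a CYP2B6-2.2kb luciferase reporter were treated with compounds at 15 concentrations plus 0.75 uM PK11195 (final) for 24 h at 37 C; luminescence was read after ONE-Glo addition.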

[12] = qHTS assay to identify small molecule agonists of the estrogen related receptor signaling pathway with the pleiotropic PPARgamma coactivator (PGC) from Tox21 10K library (AID 1224842); further: nearly all actives have a fitted effect of over 15% in size
Summary of the method: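 PGC/ERR reporter cells (NTP line) were seeded 2,000 per well, rested 6 h at 37 C/5% CO2, then pin-dosed with compounds in DMSO for 18 h at 37 C; luciferase read by One-Glo luminescence after 30 min at room temperature.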

[13] = qHTS assay to identify small molecule agonists of the retinoic acid receptor (RAR) signaling pathway (AID 1159553); further: potency means the concentration at half of the fitted maximal effect
Summary of the method: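 RARE-luc C3RL4 cells; overnight attachment 37 C/5% CO2; compound (DMSO) 6 hr; luciferase reagent, 30 min RT; luminescence read-out.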

Measured: Potency

CCOP(=S)(OCC)SCSCC
inactive: [1] | [2] | [3] | [4] | [5]

CCC(C)(NC(=O)c1cc(Cl)c(C)c(Cl)c1)C(=O)CCl (centres undefined)
inactive: [7]
active: [6] 4.89 µM | [2] 24.5 µM | [8] 48.9 µM | [5] 24.5 µM | [9] 3.88 µM

CC1(C)CCC(Cc2ccc(Cl)cc2)C1(O)Cn1cncn1 (centres undefined)
inactive: [10] | [7] | [3] | [4] | [8] | [11] | [12]
active: [9] 38.6 µM

CC(C)N(C(=O)COc1nnc(C(F)(F)F)s1)c1ccc(F)cc1
active: [9] 38.6 µM
not listed: [1] | [11] | [12] | [13]
inactive: all other assays above

CS/C(C)=N/OC(=O)N(C)SN(C)C(=O)O/N=C(\C)SC
inactive: [11] | [12]
active: [1] 49 µM | [7] 31.7 µM

Cc1ccccc1C(=O)Nc1cccc(OC(C)C)c1
inactive: [10] | [2] | [3] | [4] | [8] | [5]

O=C(Nc1ccccc1)Nc1ccnc(Cl)c1
inactive: [10] | [6]
active: [2] 43.3 µM | [7] 15.9 µM | [3] 48.6 µM | [5] 61.1 µM

O=C(OC1CCCCC1)c1ccccc1C(=O)OC1CCCCC1
inactive: [10] | [7] | [4] | [8] | [5]

COP(=S)(OC)Oc1ccc([N+](=O)[O-])cc1Cl
inactive: [10] | [6] | [8]
active: [2] 48.6 µM | [7] 35.6 µM

O=C=Nc1ccc(Cl)cc1
active: [13] 24.3 µM | [7] 5.64 µM | [11] 6.86 µM
not listed: [1] | [9] | [12]
inactive: all other assays above

CC(=O)c1cc2c(cc1C)C(C)(C)C(C)CC2(C)C (centres undefined)
inactive: [7] | [3] | [4] | [8]
active: [1] 43.6 µM

Clc1ccc(C(OCCN2CCCCC2)c2ccccc2)cc1 (centres undefined)
not listed: [1] | [2] | [6] | [13]
inactive: all other assays above

CCCCC(O)(Cn1cncn1)c1ccc(Cl)cc1Cl (centres undefined)
inactive: [7] | [8] | [12]
active: [1] 54.9 µM | [2] 54.4 µM | [4] 61.1 µM | [5] 54.4 µM | [9] 48.5 µM

COC(=O)C(C)N(C(=O)Cc1ccccc1)c1c(C)cccc1C (centres undefined)
active: [11] 9.69 µM
inactive: [10] | [6] | [7] | [3] | [4] | [8] | [5]
